Reference: PubChem BioAssay (NCATS)
Records with an inconclusive call do not appear. Active and inactive are the calls of the source. The call rests on the fitted dose curve; in most records, active means well fitted curve in the direction sought with a large enough effect; inconclusive means small, poorly fitted or top-dose-only effect, or another doubt; inactive means no such curve, though single readings can be large; an effect the other way counts as inactive or inconclusive.

How the values were obtained:
[1] = qHTS of pediatric cancer cell lines to identify multiple opportunities for drug repurposing: Primary screen for TC32 cells (AID 1347089); further: nearly all actives have a fitted effect of over 60% in size; further: potency means the concentration at half of the fitted maximal effect
In short: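 TC32 cells, 500-1,000/well in growth medium, compound-treated 48 h at 37 °C; viability from CellTiter-Glo luminescence. Primary screen: MIPE 11-point (0.78 nM–46 µM final), NPC 8-point (0.59 nM–46 µM final); confirmatory at 11-point dilutions.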

[2] = qHTS of pediatric cancer cell lines to identify multiple opportunities for drug repurposing: Primary screen for DAOY cells (AID 1347090); further: nearly all actives have a fitted effect of over 55% in size; further: potency means the concentration at half of the fitted maximal effect
In short: (§1)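 Eight- or eleven-point concentration series, 48 h treatment at 37 degrees C in growth media; readout CellTiter-Glo luminescence. Potency and efficacy were taken from the concentration-response curves.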

[3] = qHTS of pediatric cancer cell lines to identify multiple opportunities for drug repurposing: Primary screen for A673 cells (AID 1347092); further: nearly all actives have a fitted effect of over 45% in size; further: potency means the concentration at half of the fitted maximal effect
In short: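 A673 cells (500-1,000 cells/well) were treated 48 hours at 37 degrees C with compounds at 11-point (0.78 nM to 46 µM) or 8-point (0.59 nM to 46 µM) dilutions. Viability read by CellTiter-Glo luminescence; concentration-response curves fitted.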

[4] = qHTS of pediatric cancer cell lines to identify multiple opportunities for drug repurposing: Primary screen for SK-N-MC cells (AID 1347093); further: potency means the concentration at half of the fitted maximal effect
In short: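 Metabolically active cells were quantified by ATP-dependent luminescence (CellTiter-Glo, 15 min at room temperature) following 48 h treatment. Cells had been plated at 500-1,000 per well and settled for 5 h beforehand.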

[5] = qHTS of pediatric cancer cell lines to identify multiple opportunities for drug repurposing: Primary screen for NB-EBc1 cells (AID 1347095); further: potency means the concentration at half of the fitted maximal effect
In short: (§2)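 Readout: CellTiter-Glo luminescence, 48 h treatment. Controls DMSO (neutral) and bortezomib 2.3 µM final (positive). Potency and efficacy taken from primary-screen concentration-response curves.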

[6] = qHTS of pediatric cancer cell lines to identify multiple opportunities for drug repurposing: Primary screen for Saos-2 cells (AID 1347097); further: nearly all actives have a fitted effect of over 40% in size; further: potency means the concentration at half of the fitted maximal effect
In short: as §2

[7] = qHTS of pediatric cancer cell lines to identify multiple opportunities for drug repurposing: Primary screen for SK-N-SH cells (AID 1347098); further: nearly all actives have a fitted effect of over 65% in size; further: potency means the concentration at half of the fitted maximal effect
In short: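 Cells (500-1,000/well) rested 5 h, then received compounds for 48 h; metabolically active cells were measured by CellTiter-Glo luminescence. Final concentrations spanned up to 46 µM (MIPE, 11-point) or 0.59 nM-46 µM (NPC, 8-point) in primary screens, 11-point in follow-ups.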

[8] = qHTS of pediatric cancer cell lines to identify multiple opportunities for drug repurposing: Primary screen for BT-37 cells (AID 1347094); further: potency means the concentration at half of the fitted maximal effect
In short: as §2

[9] = qHTS of pediatric cancer cell lines to identify multiple opportunities for drug repurposing: Primary screen for U-2 OS cells (AID 1347096); further: nearly all actives have a fitted effect of over 50% in size
In short: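 Cells (500-1,000/well) in growth media were settled 5 h at 37 degrees C, then given compounds for 48 h. Viability was read as CellTiter-Glo luminescence. Primary runs used MIPE at 11 points (0.78 nM-46 µM) and NPC at 8 points (0.59 nM-46 µM); follow-ups used 11 points.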

[10] = qHTS of pediatric cancer cell lines to identify multiple opportunities for drug repurposing: Primary screen for SJ-GBM2 cells (AID 1347091); further: potency means the concentration at half of the fitted maximal effect
In short: as §1

Measured: Potency

CC(C)(O)C(=O)Nc1ccc([N+](=O)[O-])c(C(F)(F)F)c1
active: [2] 18.7 µM | [3] 11.8 µM | [4] 0.935 µM | [7] 24.1 µM
inactive: [1] | [5] | [6]

C[C@]12CC[C@H]3[C@@H](CCC4=CC(=O)CC[C@@]43C)[C@H]1CC[C@H]2OC(=O)CCC1CCCC1
inactive: [1] | [2] | [8] | [5] | [9]
active: [4] 11.8 µM

CC(C)NCC(O)c1ccc([N+](=O)[O-])cc1 (stereo not drawn)
not listed: [9] | [10]
inactive: all other assays above

CN1CCN(c2ccc([N+](=O)[O-])c3no[n+]([O-])c23)CC1
active: [10] 23.5 µM | [3] 23.5 µM | [4] 18.7 µM | [6] 26.4 µM
inactive: [1] | [9] | [7]

CCCN1CCO[C@@H]2c3cc(O)ccc3OC[C@@H]21
active: [8] 21.7 µM | [5] 16.6 µM | [7] 21.5 µM
inactive: [1] | [2]

O=C(Nc1ccccc1-c1ccc(Cl)cc1)c1cccnc1Cl
not listed: [5] | [6] | [10]
inactive: all other assays above

CC(C)Oc1cccc(NC(=O)c2ccccc2C(F)(F)F)c1
inactive: [1] | [2] | [3] | [8] | [9]

C[C@]12Cc3cn[nH]c3C[C@@H]1CC[C@@H]1[C@H]2CC[C@@]2(C)[C@H]1CC[C@]2(C)O
active: [3] 14.8 µM | [4] 0.469 µM
inactive: [1] | [2] | [9] | [7]

C=C[C@@H]1CN2CCC1C[C@H]2[C@H](O)c1ccnc2ccccc12 (stereo partly drawn)
active: [6] 18.7 µM
inactive: [1] | [2] | [5] | [9]

O=[N+]([O-])c1ncc[nH]1
not listed: [2] | [6] | [9]
inactive: all other assays above

CO[C@H]1CCC(O[C@H]2C[C@H]([C@]3(C)CC[C@]4(C[C@H](O)[C@@H](C)[C@@H]([C@@H](C)C=C(C)C(=O)[C@H](C)C[C@H](C)C(=O)O)O4)O3)O[C@]3(O[C@@H]([C@H]4O[C@@](O)(CO)[C@H](C)C[C@H]4C)C[C@H]3C)[C@H]2C)O[C@H]1C (stereo partly drawn)
active: [1] 18.6 µM | [2] 4.69 µM | [3] 1.48 µM | [4] 0.187 µM | [8] 0.344 µM | [5] 0.209 µM | [7] 30.4 µM

C[C@@H]1CC[C@H]2[C@@H](C)C(=O)O[C@@H]3O[C@@]4(C)CC[C@H]1[C@]32OO4
active: [4] 11.8 µM
not listed: [2] | [5] | [8]
inactive: all other assays above

CCO/N=C(\CC)C1=C(O)CC(c2c(C)cc(C)cc2C)CC1=O (stereo not drawn)
inactive: [1] | [2] | [3] | [8] | [5] | [9]

CC(=Cc1csc(C)n1)[C@@H]1C[C@H]2O[C@@H]2CCC[C@H](C)[C@@H](O)[C@@H](C)C(=O)C(C)(C)[C@@H](O)CC(=O)O1
active: [1] 0.0012 µM | [10] 0.001 µM | [4] 0.001 µM | [5] 0.001 µM
inactive: [7]
